Bioassay records deposited in PubChem by National Center for Advancing Translational Sciences (NCATS).
TDP1 inh = blocks human tyrosyl-DNA phosphodiesterase 1. Potency, µM (top dose mostly 130 µM), without a hit: at the highest dose activity change, negative = inhibition, hits mostly inhibitors. recombinant TDP1, AlphaScreen DNA substrate cleavage. 350,000 compounds, 0.28% hits. Q9NUW8; note: % is set by controls: 0 for no effect and ±100 for the full control effect; nearly all actives have a fitted effect of over 40% in size
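Enzyme-compound mixtures sat 15 min at room temperature, followed by a 5 min reaction with 15 nM final substrate and 10 min with AlphaScreen beads. Recombinant human Tdp1 was used at 1 nM final.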
Pol eta inh = inhibitors of human DNA polymerase eta; Q9Y253; recombinant Pol eta, fluorescent DNA replication assay; Potency, µM (titrated, usually from 114 µM), inactives show at the top dose activity change, negative = inhibition, actives largely listed as inhibitors; 390,000 compounds, 1.2% hits; note: % is set by controls: 0 for no effect and ±100 for the full control effect
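Pol eta at 10 nM preincubated with compounds 15 min at room temperature; reaction started with fluorescent substrate (50 nM final) and read kinetically at 0 and 10 min.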
Pol kappa inh = blocks human DNA polymerase kappa activity; purified Pol kappa, fluorescent DNA synthesis assay, 10 min; Potency, µM (titrated, usually from 107 µM), without a hit: at the highest dose activity, negative = inhibition, most hits filed as inhibitors; 400,000 compounds, 0.53% hits; AID 588579; note: % is set by controls: 0 for no effect and ±100 for the full control effect
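Fluorescent qHTS in 1536-well format: enzyme (10 nM) and compound sat 15 min at room temperature before 50 nM substrate (final) was added. Signal taken at 0 and 10 min; no-enzyme buffer wells were negative controls.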
Pol beta inh = DNA polymerase beta (human) inhibition | 340,000 compounds, 1.3% hits | Pol beta primer extension/strand displacement, fluorescence kinetic | Potency, µM (series often up to 114 µM), inactives show at the top dose activity change, negative = inhibition, hits mostly inhibitors | AID 485314; note: % is set by controls: 0 for no effect and ±100 for the full control effect
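Values derive from four-parameter Hill fits of normalized kinetic data: reads at 0 and 10 min following addition of 50 nM substrate to 10 nM Pol beta preincubated 15 min with compound.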
Pol iota inh = blocks human DNA polymerase iota activity; Q9UNA4; Pol iota fluorescent replication assay, 10 min; Potency, µM (series often up to 115 µM), without a hit: at the highest dose activity, negative = inhibition, most hits filed as inhibitors; 390,000 compounds, 1% hits; AID 588590
Target sequence (Q9UNA4 whole entry, looked up): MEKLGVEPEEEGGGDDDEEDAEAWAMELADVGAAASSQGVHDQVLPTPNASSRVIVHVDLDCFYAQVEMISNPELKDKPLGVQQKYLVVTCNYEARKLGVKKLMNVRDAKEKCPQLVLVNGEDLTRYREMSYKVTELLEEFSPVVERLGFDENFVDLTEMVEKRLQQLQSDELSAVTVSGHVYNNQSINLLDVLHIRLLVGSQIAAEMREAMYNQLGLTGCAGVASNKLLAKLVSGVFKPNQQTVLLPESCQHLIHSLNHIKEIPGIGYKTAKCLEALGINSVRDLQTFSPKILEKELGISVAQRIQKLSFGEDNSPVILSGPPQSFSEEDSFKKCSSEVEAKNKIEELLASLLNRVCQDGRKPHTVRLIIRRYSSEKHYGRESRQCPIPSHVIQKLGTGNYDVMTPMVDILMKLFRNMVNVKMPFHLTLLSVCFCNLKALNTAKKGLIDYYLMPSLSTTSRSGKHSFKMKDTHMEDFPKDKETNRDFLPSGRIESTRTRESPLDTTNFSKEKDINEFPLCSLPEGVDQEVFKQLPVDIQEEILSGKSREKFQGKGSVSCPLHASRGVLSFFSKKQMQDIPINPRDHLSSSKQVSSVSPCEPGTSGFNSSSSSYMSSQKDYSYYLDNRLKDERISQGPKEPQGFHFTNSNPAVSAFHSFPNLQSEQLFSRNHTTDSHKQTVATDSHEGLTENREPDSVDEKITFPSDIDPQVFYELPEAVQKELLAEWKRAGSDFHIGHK
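Pol iota at 10 nM preincubated 15 min with compounds at room temperature; reaction started with fluorescent substrate, 50 nM final. Fluorescence read kinetically at 0 and 10 min; buffer-only wells as negative control.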
* hit, by the source's call; ? = inconclusive; · = no result shown; [ ] = dose if it differs, or a comment. Hits are enriched below; roughly 2.4% of the tested compounds scored in any of these assays. Calls come from the whole dose curve; as a rule, active = well fitted curve in the direction sought with a large enough effect; inconclusive = small, poorly fitted or top-dose-only effect, or another doubt; inactive = no such curve, though single readings can be large; an effect the other way counts as inactive or inconclusive. Potency is the fitted concentration of half-maximal effect.

SMILES	TDP1 inh	Pol eta inh	Pol kappa inh	Pol beta inh	Pol iota inh
Cc1cc(=O)n2[nH]c(C)c(-c3ccccc3)c2n1	-2%	-21%	0%	1%	29%
Cc1cccc(/C=N/NC(=O)Cc2ccc(Cl)cc2)c1O	·	0%	-9%	1%	3%
COC(=O)\C(C(C)=O)=C(/C=C/C=C/N(C)C)N(C)C	22µM*	14µM*	?	22µM*	?
CCOc1cc(/C=N/N=C2/NC(=O)C(CC(=O)O)S2)ccc1OCc1ccccc1Cl (centres undefined)	-6%	?	-7%	28µM*	-17%
Cc1cc(C)cc(-n2c(C)cc(C(=O)C(=O)Nc3nnc(C)s3)c2C)c1	6%	-5%	-20%	-18%	-5%
Cc1ccc(-n2c(C)cc(-c3csc(N)n3)c2C)cc1	6%	-7%	3%	7%	13%
C[N+]1(CC(=O)c2ccc(Oc3ccccc3)cc2)CCOCC1	·	·	4%	·	?
Cc1nnc(N/N=C/c2ccco2)n1N	2%	-15%	-7%	30%	10µM*
CC(=O)Nc1ccc(S(=O)(=O)N2CCC(n3c(C(F)(F)F)nc4cccnc43)CC2)cc1	8%	-13%	5%	23%	1%
CCCn1cc(S(=O)(=O)c2cccc(Cl)c2)c(=O)c2cc(F)c(N3CCOCC3)cc21	7%	-17%	-3%	5%	17%
CC#C[C@]1(O)CC[C@H]2C3CCC4=CC(=O)CCC4=C3[C@@H](c3ccc(N(C)C)cc3)C[C@@]21C (some centres undefined)	22%[56.1 µM]	4%[57.1 µM]	6%[19.4 µM]	-4%[57.1 µM]	?
O=C1/C(=C\c2ccc(Br)o2)SC(=Nc2ccccc2)N1c1ccccc1	4%	-28%	?	0.4µM*	?
Cc1ccc(S(=O)(=O)n2ccc3c(OCCOCCSCC(NC(=O)OC(C)(C)C)C(=O)O)cccc32)cc1 (centres undefined)	·	?	?	71µM*	28µM*
Cc1cc(N2CCC(C(=O)Nc3ccccc3Cl)CC2)n2nc(C)c(-c3ccc(Cl)cc3)c2n1	1%	-16%	-7%	0%	21%
COc1cc(C(=O)OCC(=O)N2CCCC2=O)cc(OC)c1C	?	32µM*	?	·	?
COc1cccc2c1Oc1ncccc1N(c1ccc(C(=O)NCc3cccc(C)c3)s1)C2	-3%	-13%	?	27%	89µM*
Cc1ccc(NC(=O)Cn2c(CCC(=O)O)ccc2-c2cccs2)cc1	-2%	79µM*	4%	?	-24%
COc1cc(/C=C2\C(=N)N3N=CSC3=NC2=O)cc(Br)c1OC(=O)c1ccco1	-3%	79µM*	-14%	?	?
Cc1ccccc1NC(=O)Cn1c(CCC(=O)O)ccc1-c1cccs1	5%	-22%	3%	0%	90%
O=C(COC(=O)c1cccc(S(=O)(=O)N2CCc3ccccc32)c1)NCc1ccco1	1%	-19%	-13%	0%	-13%
C#CCOCCOCCOCCNc1nc(N2CCN(C(=O)CCCCCCCCCCNC(=O)Cn3cc(CCCCCN)nn3)CC2)nc(N2CCN(C(=O)CCCCCCCCCCNC(=O)Cn3cc(C[C@@H](C)O)nn3)CC2)n1	14%	?	6%	·	-18%
COc1cccc(Oc2cc(NN3CCCCC3)c([N+](=O)[O-])cc2[N+](=O)[O-])c1OC	·	-11%	-20%	56µM*	?
Cc1noc(C)c1C(=O)OCC(=O)Nc1ncc(Cl)c(C)c1Cl	·	20µM*	-18%	·	?
Cc1ccc(NC(=O)c2ccc3c(c2)CCC(=O)N3)cc1C	-11%	·	·	·	·
O=C(C1COc2ccccc2O1)N1CCCC1 (centres undefined)	0%	-11%	9%	-22%	-1%
SMILES	TDP1 inh	Pol eta inh	Pol kappa inh	Pol beta inh	Pol iota inh
Brc1cc(Br)c[n+](CCc2ccccc2)c1	·	·	-4%	·	-1%
CCc1ccccc1NC(=O)CCS(=O)(=O)c1ccc(Br)cc1	·	-18%	-18%	35µM*	0%
CCOc1ccc(-c2nnc3ccc(SCC(=O)NCc4ccco4)nn23)cc1	0%	?	-7%	25µM*	?
S=c1[nH]nc(-c2ccco2)n1/N=C/C=C/c1ccccc1	6%	-21%	4%	13%	8%
COc1cc(C(=O)N2CC(=O)Nc3ccc(C)cc3C2c2ccc(F)cc2)cc(OC)c1OC (centres undefined)	6%	-11%	-1%	1%	-6%
COc1ccc(-c2nc3ccccc3s2)cc1NC(=O)c1cc2ccccc2o1	-1%	-15%	3%	4%	19%
Cc1ccc(S(=O)(=O)NN2C(=O)/C(=C/c3ccc(F)cc3)SC2=S)cc1	5%	?	-11%	4%	139%
CCCCn1c(=O)[nH]c2nc3cc(N)ccc3nc2c1=O	8%	-10%	-8%	5.6µM*	1.3µM*
Cn1cc(C(=O)NCCN2CCN(c3cccc(Cl)c3)CC2)c2c3ccccc3n(C)c2c1=O	5%	?	?	19%	100µM*
Cc1cccc(C2C3=C(Nc4[nH]n(-c5ccccc5)c(=O)c42)c2ccccc2C3=O)c1 (centres undefined)	12%	13µM*	?	?	?
Cc1ccc(C)c(SCC(=O)OC/C(O)=C(\C#N)c2nc3ccccc3[nH]2)c1	10%	45µM*	-28%	?	?
COc1ccc(NC(=O)COc2ccc(/C=C/c3cccc[n+]3C)cc2OC)cc1	·	-14%	?	11µM*	45µM*
